MITF inh: human MITF inhibition, primary screen | AID 1259374 | AlphaScreen MITF homodimerization, bead proximity signal | hit rate 0.91% among 650,000 | O75030 | inhibition, % at 2.6 µM; in the data active = inhibition above about 50%
TEAD-YAP block: TEAD-YAP interaction inhibition | HEK-TIYL cells, TEAD-Gal4/YAP UAS-luciferase luminescence | inhibition, % at 9.12 µM | hit rate 1.4% among 640,000; in the data active = inhibition above about 32%
FBW7 act: activators of human E3 ligase FBW7. Q969H0. AlphaScreen FBW7–phospho-cyclin E peptide binding, activator screen. hit rate 0.13% among 650,000. normalized activity (activation), % at 26.1 µM. AID 1259310; in the data active = normalized activity above about 1.9%;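 note: purified mutant Fbw7 with reduced substrate affinity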
GPR151 ag: human GPR151 activation; Q8TDV0; PathHunter beta-arrestin GPR151 cells, luminescence; activation, % at 11.2 µM; hit rate 1% among 650,000; in the data active = activation above about 4.9%
Target sequence (Q8TDV0 whole entry, looked up): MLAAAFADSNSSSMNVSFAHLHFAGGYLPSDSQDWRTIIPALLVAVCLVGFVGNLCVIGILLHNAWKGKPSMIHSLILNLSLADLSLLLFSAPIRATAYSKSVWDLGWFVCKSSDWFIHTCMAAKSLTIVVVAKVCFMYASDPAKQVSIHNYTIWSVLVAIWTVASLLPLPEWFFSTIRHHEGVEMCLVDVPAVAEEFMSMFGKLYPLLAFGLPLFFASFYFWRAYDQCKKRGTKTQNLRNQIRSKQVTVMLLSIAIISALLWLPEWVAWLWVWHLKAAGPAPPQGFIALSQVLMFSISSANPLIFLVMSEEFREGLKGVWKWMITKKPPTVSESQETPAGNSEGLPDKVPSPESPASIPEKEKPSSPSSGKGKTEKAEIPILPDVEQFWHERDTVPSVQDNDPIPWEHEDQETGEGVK
MITF inh conf: human MITF inhibition, confirmation. shares compounds with MITF inh. AlphaScreen MITF homodimerization, biotin/His-MITF beads. inhibition, % at 2.6 µM. hit rate 16% among 4,700. AID 1259372;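 active = inhibition above a cutoff derived from the DMSO control wells, cut at about 28% in these data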;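 note: inhibitors lower the bead chemiluminescence by keeping MITF from dimerizing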
AS interf ctr: counter-screen: compounds optically interfering with AlphaScreen; hit rate 7.6% among 4,700; shares compounds with MITF inh; inhibition, % at 2.6 µM; LysRS AlphaScreen counterscreen, signal interference, triplicate;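 active = inhibition above a cutoff derived from the DMSO control wells, cut at about 30% in these data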
Of the large screens only hits and unclear results are named; the others gave an inactive call (follow-up assays come after a bar, where shown). An excerpt weighted towards active compounds, which were near 3.4% of everything screened.

CCCCNC(C)C1COc2ccccc2O1 (centres undefined)	none
CN(Cc1ccccc1)c1cc(-c2ccncc2)nc(-c2cccnc2)n1	none
CCS(=O)(=O)N1CCN(CC(=O)c2ccco2)CC1	MITF inh 56 | MITF inh conf inactive | AS interf ctr inactive
NC(=O)c1cccc(Nc2nccc(-c3cccc(Nc4ccccc4)c3)n2)c1	none
Cc1nccn1Cc1ccc(O)c2ncccc12	MITF inh 82 | MITF inh conf 103 | AS interf ctr 101
Cc1sc2nc(C3CCCN(C(=O)Cc4ccc(F)cc4)C3)[nH]c(=O)c2c1C (centres undefined)	none
Cc1ccc2cc(C#N)c(N3CCN(S(=O)(=O)c4ccc([N+](=O)[O-])cc4)CC3)nc2c1	none
COc1cc2nc(Nc3cc(OC)c(OC)c(OC)c3)nc(NC3CC3)c2cc1OC	none
CCCSc1nc2c(c(=O)n1CCc1ccccc1)SC(C)C2 (centres undefined)	none
O=C(C1CCN(Cc2ccc(F)cc2)CC1)N1CCN(c2ccccc2)CC1	MITF inh 52 | MITF inh conf inactive | AS interf ctr inactive
CC1(C(=O)N/N=C/c2cccnc2)CC1(Cl)Cl (centres undefined)	MITF inh 60 | MITF inh conf inactive | AS interf ctr inactive
CCOc1ccc(CN2CCN(Cc3ccc(OC)c(OC)c3OC)CC2)cc1	MITF inh 65.7 | MITF inh conf inactive | AS interf ctr inactive
CC(=O)NNC(=O)CSc1nnnn1-c1cccc(C(C)=O)c1	MITF inh 72.7 | MITF inh conf inactive | AS interf ctr inactive
C[C@@H]1C[C@H]2O[C@@H]2/C=C\C=C\C(=O)Cc2c(Cl)c(O)cc(O)c2C(=O)O1	none (no result: TEAD-YAP block, FBW7 act)
COC(=O)C1=C(C(=O)OC)[C@@H]2N(Cc3ccccc3)c3ccccc3[C@@]23C[C@@H](CO)N(C(=O)NC2CCCCC2)C3=N1	none (no result: TEAD-YAP block)
CCOC(=O)C1CCCCN1Cc1ccc(O)cc1 (centres undefined)	none
O=C(CN1CCN(C(=O)CSc2ccc(F)cc2)CC1)c1cccs1	MITF inh 79.7 | MITF inh conf inactive | AS interf ctr inactive
FC(F)(F)c1cccc(C2N(Cc3ccccc3)CCN2Cc2ccccc2)c1	none
OC(CON=C1c2ccccc2-c2ccccc21)CN1CCNCC1 (centres undefined)	MITF inh 77 | MITF inh conf inactive | AS interf ctr inactive
CSc1nnc2c(n1)OC(c1ccc(-c3ccc(Br)cc3)o1)N(C(C)=O)c1ccccc1-2 (centres undefined)	none
COc1cccc(OCC(O)CNC(=O)C2CC(Cc3ccccc3Cl)=NO2)c1 (centres undefined)	none
CCOc1ccc(N=c2sc(C3=c4ccccc4=NC3=O)c(O)n2-c2ccc(OCC)cc2)cc1	MITF inh 113 | MITF inh conf inactive | AS interf ctr inactive
Cc1nc2c(c(=O)[nH]1)CCN(C(=O)C1CC(=O)N(Cc3ccccc3)C1)C2 (centres undefined)	none
O=[N+]([O-])c1cccc(CN2CCN(C3CCCC3)CC2)c1	MITF inh 76.3 | MITF inh conf inactive | AS interf ctr inactive
Cc1[nH]nc2c1C(c1cccc(Oc3ccccc3)c1)C(C#N)=C(N)O2 (centres undefined)	none
CC12CC3CC(C)(C1)CC(CNC(=O)COc1ccccc1)(C3)C2	none
Cc1ccc(N2C(=O)C(O)=C(S(C)(=O)=O)C2c2ccccc2)cc1 (centres undefined)	none
COC(=O)C(=Cc1ccc(OC)c(C(=O)O)c1)C(=O)OC	MITF inh 63 | MITF inh conf inactive | AS interf ctr inactive
O=C(Nc1nnc(S(=O)(=O)N2CCCCCC2)s1)C12CC3CC(CC(C3)C1)C2	none
CN(C)CCOc1ccc(-c2cccc(Cl)c2)cn1	none
COc1cc(OC)c(OC)cc1CN1CCN(Cc2cccc(Cl)c2)CC1	MITF inh 82 | MITF inh conf inactive | AS interf ctr inactive
COc1ccccc1CNC(=O)C1CCC(Cn2c(=S)[nH]c3ccccc3c2=O)CC1 (centres undefined)	MITF inh 53 | MITF inh conf inactive | AS interf ctr inactive
COc1ccc(OC)c(C2C=C(c3ccc(Cl)cc3)Nc3ncnn32)c1 (centres undefined)	none
O=[N+]([O-])C1=C(Nc2ccc(Cl)c(Cl)c2)CS(=O)(=O)C1	none
CC(=O)c1ccc(N2CCN(CC(=O)Nc3ncc(C)s3)CC2)cc1	none
CC1CN(CC(=O)Nc2ccc(F)cc2)CC(C)O1 (centres undefined)	MITF inh 55.2 | MITF inh conf inactive | AS interf ctr inactive
C/C(=N/NC(=O)c1nnn(-c2nonc2N)c1C)c1ccc2c(c1)OCO2	none
COc1cc(CN2CCN(Cc3ccc(OC)cc3OC)CC2)cc(OC)c1	MITF inh 70 | MITF inh conf inactive | AS interf ctr inactive
COc1ccc(C(=O)c2sc3nc(C)cc(-c4cccs4)c3c2N)cc1	none
O=C(c1ccc(-c2ccccc2)cc1)N1CCN(Cc2ccccc2C(F)(F)F)CC1	MITF inh 65.2 | MITF inh conf inactive | AS interf ctr inactive
Cc1ccc(NS(=O)(=O)c2ccc(Br)s2)cc1	none
COc1cc(C(=O)N2CCN(c3cccc(Cl)c3)CC2)cc(OC)c1OC	TEAD-YAP block 52
COc1cc(Nc2nc(NCc3ccc4c(c3)OCO4)nc3c2ncn3Cc2ccc(C(F)(F)F)cc2)cc(OC)c1OC	none
Oc1ccc(/C=N/Nc2nc(-c3ccccc3)cs2)cc1	none
CN(C)CCN(C)Cc1ccc([N+](=O)[O-])cc1	MITF inh 83 | MITF inh conf inactive | AS interf ctr inactive
CCCn1c2ccccc2c2nnc(SCC(N)=O)nc21	none
Nc1cc2c(cc1S(=O)(=O)O)C(=O)c1ccccc1C2=O	none
O=[N+]([O-])c1cc(CN2CCOCC2)c2cccnc2c1O	MITF inh 106.1 | MITF inh conf 107.4 | AS interf ctr 99.1
CC(=O)Nc1ccc(S(=O)(=O)Nc2sc3c(c2C(N)=O)CCC(C)C3)cc1 (centres undefined)	none
COc1ccc([N+](=O)[O-])cc1NS(=O)(=O)c1cccc(C(=O)OC2CCOC2=O)c1 (centres undefined)	none
CN(C)CCCN1C(=O)C(=O)/C(=C(\O)c2ccccc2)C1c1ccco1 (centres undefined)	MITF inh 75 | MITF inh conf inactive | AS interf ctr inactive
Cc1ccc(NC(=O)NCCNc2ccc(C)nn2)c(Cl)c1	none
O=C(CNCCCN1CCOCC1)Nc1ccc(C(=O)N2CCCCC2)cc1	MITF inh 85 | MITF inh conf inactive | AS interf ctr inactive
O=c1nc(SCc2ccccc2)c2c(n1CCCO)CCCC2	MITF inh 80 | MITF inh conf inactive | AS interf ctr inactive
CCN=C(NCC)SC1CC(=O)N(CCc2ccccc2)C1=O (centres undefined)	none
CC(C)c1cccc(OCCOCCNCCN)c1	MITF inh 50.6 | MITF inh conf inactive | AS interf ctr inactive
COC(=O)c1ccc(NC(=O)CN2CCN(CC#N)CC2)cc1	MITF inh 71 | MITF inh conf inactive | AS interf ctr inactive
O=S(=O)(c1cccs1)N1CCN(CC(O)COc2ccccc2F)CC1 (centres undefined)	MITF inh 66 | MITF inh conf inactive | AS interf ctr inactive
O=C(CC(NCc1ccccn1)C(=O)O)Nc1ccccc1Cl (centres undefined)	MITF inh 104 | MITF inh conf 89 | AS interf ctr 100
CC(=O)Nc1cccc(-c2cc(=O)c3ccccc3o2)c1O	none
COc1cccc(CC(=O)N2CCC3(CC2)OCc2ccccc2O3)c1	none
O=C(CCCCC(=O)Nc1ccc(F)cc1)Nc1ccc(F)cc1	MITF inh 56.4 | MITF inh conf inactive | AS interf ctr inactive
C=CCn1c(=O)c2c3c(sc2n2c(Nc4ccc(C(=O)OCC)cc4)nnc12)CCC3	none
COc1ccc(Br)cc1CN1CCN(Cc2cccn2C)CC1	MITF inh 66.8 | MITF inh conf inactive | AS interf ctr inactive
CCN(c1ccc(OC)cc1)c1c(-c2ccc3c(c2)OCC(=O)N3)c(=O)c1=O	none
C/C=C/C=C/C(=O)NNC(=O)c1sc2ccccc2c1Cl	none
COc1ccc(Nc2c(-c3ccc(C)cc3)c(=O)c2=O)cc1	none
Brc1cccc(CN2CCN(Cc3ccco3)CC2)c1	MITF inh 81 | MITF inh conf inactive | AS interf ctr inactive
O=C(CN1CCN(Cc2ccc(Cl)c(Cl)c2)CC1)c1ccco1	MITF inh 61 | MITF inh conf inactive | AS interf ctr inactive
Cc1onc(-c2ccccc2Cl)c1C(=O)Nc1ncc([N+](=O)[O-])s1	none
